In PubChem BioAssay AID504854 (Southern Research Specialized Biocontainment Screening …, 2011):
Results with a measured potency or affinity are listed apart. Unmarked numbers belong to inactive results. No rule for the calls is given here.

Experiment: Vero cell cytotoxicity, dose response, cytotoxicity control for M. tuberculosis growth inhibitor project, Vero cells, purified and synthesized compounds, set 4 (AID 504854)
Conditions: series mostly up to 100 µM; viability: at the top concentration

Compared with `O=C(CSc1ncccn1)NC1CCCCC1`, `O=C(CSc1nccc(=O)[nH]1)NC1CCCCC1` is lower in “viability” value: 91.7% for the first, 90.6% for the second.

First: Cc1nc(SCC(=O)NCCC(C)C)[nH]c(=O)c1C
Second: CCSc1nc(C)c(C)c(=O)[nH]1
The “viability” value of the first is lower: 89.4% for the first, 94.9% for the second.

Compared with `Cc1nc(SCC(=O)N(C)c2ccccc2)[nH]c(=O)c1C`, `NC(=O)CSc1nc2ccccc2c(=O)[nH]1` is higher in “viability” value: 97% for the first, 98.6% for the second.

First: CCC(Sc1nc2ccccc2c(=O)[nH]1)C(=O)NC1CCCCC1 (configuration not stated)
Second: O=C(CSc1nc2ccccc2c(=O)[nH]1)NC1CCCCC1
The “viability” value of the first is higher: 97.8% for the first, 96.3% for the second.

Going from `Cc1cc(=O)[nH]c(SCC(=O)NC2CCCCC2)n1` to `COC(=O)c1ccc(CNc2c(N3CCCC3)c(=O)c2=O)cc1`, the “viability” value rises from 86.1% to 93.3%.

First: Cc1[nH]c(=S)[nH]c(=O)c1C
Second: Cc1c[nH]c(=S)[nH]c1=O
The “viability” value of the first is lower: 92.8% for the first, 99.7% for the second.
